In PubChem BioAssay AID493131 (Broad Institute, 2011):
Screen size: about 340,000 compounds; about 3,300 (0.97%) were called active.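 How the source made its calls: active means mean activation above about 17%, with every replicate also reaching it (limit read from the data, passing the limit was not always enough); inconclusive means only one of the two conditions met; inactive means the rest.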 Many of the other results were omitted from the sample, so actives are more common in it than they were.

These compounds were tested against Protein FosB (Mus musculus) (UniProt P13346) (assay: activators of delta FosB homodimer, primary screen, biochemical, fluorescence polarization, TAMRA-CDK5 oligo, single point (AID 493131;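 further: fluorescence polarization rise as delta FosB binds a TAMRA Cdk5 AP-1 oligo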)). Conditions: purified delta FosB, at 25 µM, stronger effect = higher value, percent of positive-control signal above neutral wells.
Protein FosB (Mus musculus), sequence (P13346 whole entry, looked up): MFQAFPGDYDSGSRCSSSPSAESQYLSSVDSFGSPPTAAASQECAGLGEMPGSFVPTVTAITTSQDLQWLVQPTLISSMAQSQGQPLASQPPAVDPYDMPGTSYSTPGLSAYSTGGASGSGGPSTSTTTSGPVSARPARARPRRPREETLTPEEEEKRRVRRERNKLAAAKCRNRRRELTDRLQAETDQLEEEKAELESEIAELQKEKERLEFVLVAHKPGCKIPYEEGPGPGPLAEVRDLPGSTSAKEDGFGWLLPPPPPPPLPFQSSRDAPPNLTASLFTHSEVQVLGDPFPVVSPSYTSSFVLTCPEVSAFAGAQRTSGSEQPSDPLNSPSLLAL

SMILES | activation
Cc1ccc(C)c(NC(=O)C(c2ccccc2)N2CCN(CC(=O)NC3CC3)CC2)c1 (centres undefined) | -10.9% (inactive)
CCOc1ccc2c(=O)c(-c3ccc4c(c3)OCCCO4)c(C)oc2c1 | 5.27% (inactive)
C=CCn1c(=NC(=O)c2ccc(S(=O)(=O)N3CCCC3)cc2)sc2cc(NC(C)=O)ccc21 | 50.4% (active)
CC(NC(=O)CCCC1CCCCC1)c1ccc(S(N)(=O)=O)cc1 (centres undefined) | -18.3% (inactive)
CCOc1ccc(Cn2nnc(C(=O)Nc3ccc(OC)cc3OC)c2N)cc1 | 7.56% (inactive)
CC(C)(C)NC(=O)c1cccc(NC(=O)Cc2ccc(Br)cc2)c1 | -8.13% (inactive)
CCCCNC(=O)C(C)N(CCN(C)C)C(=O)CCCN1C(=O)NC(c2ccc(Cl)cc2)C(C(=O)OCc2ccccc2)=C1C (centres undefined) | -3.28% (inactive)
Cc1ccc(C)c(NC(=O)C(OC(=O)c2ccc(C)s2)c2ccccc2)c1 (centres undefined) | 23.6% (active)
Cc1sc2nc(CSCC(=O)NC3CCCCC3)[nH]c(=O)c2c1C | -10.1% (inactive)
O=C(N/N=C/c1ccc(OCc2ccccc2)cc1)c1ccc(O)cc1 | 19.7% (active)
CSc1ncccc1C(=O)Nc1ccc2c(c1)OCO2 | -5.35% (inactive)
Nc1cc(=O)n(Cc2ccccc2)c(=O)n1Cc1ccccc1 | -1.18% (inactive)
O=C(Cc1ccccc1)Nc1cccc(C(=O)N/N=C/c2ccco2)c1 | -7.68% (inactive)
COc1ccc(CCNC(=O)c2nnc(CS(=O)(=O)c3ccccc3)o2)cc1OC | -8.02% (inactive)
Cc1nc2cc(NC(=O)CSc3nc4c(C)cccc4cc3C#N)ccc2s1 | 61.2% (active)
O=C(Cc1csc(Nc2nc(=S)[nH]c3ccccc23)n1)NCCCN1CCN(c2cccc(Cl)c2)CC1 | 34.1% (active)
O=C(CN1CCN(c2ccc(Cl)cc2)CC1)c1ccccc1 | 1.64% (inactive)
CC(=O)N1CSCC1C(=O)O (centres undefined) | 0.385% (inactive)
O=C(COC(=O)CNS(=O)(=O)c1ccc(F)c(F)c1F)NC1CCCC1 | 0.263% (inactive)
Cn1c(=O)c2ccccc2n(CC(=O)Nc2ccc3c(c2)OCCO3)c1=O | 5.57% (inactive)
COc1ccc(Cn2c(=O)cc(C)[nH]c2=S)cc1 | -1.58% (inactive)
COc1ccc(C(=O)Nc2ccccc2C(=O)N/N=C/c2ccccc2OC)cc1 | 38% (active)
C/C(=C\C(=O)c1cccnc1)Nc1ccc(C)c(C)c1 | -1.12% (inactive)
CCC(CO)Oc1cc(NC(=O)c2cccc3ccccc23)c2ncn(C(C)C)c2c1 (centres undefined) | -12.6% (inactive)
COc1ccc(C2C(C(=O)Nc3ccccc3OC)=C(C)Nc3nnnn32)c(OC)c1 (centres undefined) | -2.93% (inactive)
Fc1ccccc1N=C1Nc2cccc3cccc1c23 | 3.8% (inactive)
Nc1ccc(C(=O)OCC(=O)NC2CCS(=O)(=O)C2)cc1[N+](=O)[O-] (centres undefined) | -1.21% (inactive)

SMILES | activation
CC(=O)c1ccc(NC(=O)C2CC(=O)Nc3nc4ccccc4n32)cc1 (centres undefined) | 19.8% (active)
Cc1nnnn1/C(=C\c1ccccc1)C(=O)OCC(=O)N1CC2(C)CC1CC(C)(C)C2 (centres undefined) | -16.8% (inactive)
O=C(Cn1cc(-c2nnnn2-c2ccc(Cl)cc2)c(=O)c2ccccc21)c1ccccc1 | 114% (active)
CCN(CC(=O)NCc1cccs1)c1nnnn1-c1ccccc1 | 1.6% (inactive)
CCSc1ccccc1C(=O)Nc1ccc2c(c1)OCO2 | 0.935% (inactive)
O=C(Nc1ccccc1)C1CC(=O)n2c(nc3ccccc32)N1 (centres undefined) | 12% (inactive)
O=C(NCCCN1CCOCC1)c1cc2c(s1)CCC2 | -3.83% (inactive)
CCN(CC)CCCNC(=S)N(CCO)Cc1cc2cc3c(cc2[nH]c1=O)OCO3 | -3.62% (inactive)
Cc1nc(-c2ccc(Cl)cc2)sc1C1(C)CC(c2ccc(Br)cc2)=NO1 (centres undefined) | -6.82% (inactive)
Nc1nc(NCCCN2CCOCC2)nc(Nc2ccccc2)c1[N+](=O)[O-] | 4.67% (inactive)
COc1ccc(C2CC(c3cccs3)Nc3nnnn32)cc1 (centres undefined) | -5.14% (inactive)
O=C1c2cccc3cccc(c23)C(=O)N1c1cccc(O)c1 | 27.4% (active)
NC(=O)NC(=O)CSc1nc2cc([N+](=O)[O-])ccc2n1-c1cccc(C(F)(F)F)c1 | 20.9% (active)
COc1cccc(C2CC(c3cccs3)=NN2C(=O)CSC2=NCCS2)c1OC (centres undefined) | -11.4% (inactive)
Cc1ccc2c(c1)C1CN(C)CCC1N2C(=S)Nc1ccc(OC(F)F)cc1 (centres undefined) | -5.28% (inactive)
Cc1ccc(NC(=O)NC(=O)N(C2CCCCC2)S(=O)(=O)c2ccccc2)cc1 | -0.8% (inactive)
CN(CCNC(=O)c1cc2c(-c3ccccc3F)nn(C)c2s1)C1CCCCC1 | -29% (inactive)
CCc1ccc(C(=O)OCC(=O)NCC(F)(F)F)cc1 | -1.18% (inactive)
Cc1ccc(-c2cc(C(=O)NCc3cn(C)nc3C)c3cc(Br)ccc3n2)cc1 | 36.8% (active)
Cc1ccc2nc(-c3ccccn3)cc(C(=O)Nc3ccc4c(c3)OCO4)c2c1 | 36.9% (active)
COc1ccc2nc(C)cc(Nc3cccc(C(=O)O)c3)c2c1 | -0.297% (inactive)
CC(=O)N1CCN(CC(c2ccccc2)c2ccccc2)CC1 | 1.45% (inactive)
Cc1sc2ncnc(N3CCC(C(=O)Nc4ccc(F)cc4Cl)CC3)c2c1C | -2.12% (inactive)
COc1ccc2c(c1)c1nc3n(c(=O)c1n2CC(=O)Nc1ccccc1)CCS3 | 2.33% (inactive)
COc1cc(/C=C/C(=O)Nc2ccc(OC)c(S(=O)(=O)N3CCOCC3)c2)ccc1OCC#N | -6.09% (inactive)
O=C(NCCc1ccccn1)c1cc(-c2ccc(Cl)cc2)nc2ccccc12 | -16.7% (inactive)
COC(=O)c1cccnc1NC(=S)NC(C)C | -6.13% (inactive)

SMILES | activation
COc1cccc(-c2cc3nc4c(c(N5CCC6(CC5)OCCO6)n3n2)CCCC4)c1 | -1.84% (inactive)
CC(C)CN(C(=O)COC(=O)c1ccc(Cl)c(N)c1)c1c(N)n(Cc2ccccc2)c(=O)[nH]c1=O | 0.351% (inactive)
CCCCNC(=O)C(C)N(CCN(C)C)C(=O)CCCCCN1C(=O)NC(c2ccc(Cl)cc2)C(C(=O)OCc2ccccc2)=C1C (centres undefined) | 18.2% (active)
COc1ccc(C(=O)n2nc(C)c(Br)c2C)cc1OC | 3.74% (inactive)
CCOc1ccc(CNC(=O)C2CCCN(c3nnc(C)c4c(C)n(-c5ccccc5)nc34)C2)cc1 (centres undefined) | -5.11% (inactive)
COc1ccc(C)cc1NC(=O)CSc1ccc(Cl)cc1 | -7.74% (inactive)
CCn1nc(C)c(/C=N/NC(=O)Cc2ccc(Cl)cc2)c1C | -5.48% (inactive)
Cc1ccc(NNC(=O)c2cccs2)cc1Cl | -4.02% (inactive)
COc1ccc(NC(=O)Cn2nnc(C(=O)NCCc3ccc(OC)c(OC)c3)c2N)cc1 | -1.69% (inactive)
CC1(C)CC(=O)c2c(n(S(=O)(=O)c3ccccc3)c3ccc(NS(=O)(=O)c4ccccc4)cc23)C1 | -1.95% (inactive)
O=C(NN=Cc1ccccc1O)NN=Cc1ccccc1O | 8.66% (inactive)
O=C(NN=CC=Cc1ccccc1)C(O)C(O)C(=O)NN=CC=Cc1ccccc1 (centres undefined) | 2.15% (inactive)
CC1(C)Oc2ccc(C(=O)N3CCOCC3)cc2N(CC(=O)Nc2ccccc2)C1=O | -4.29% (inactive)
CC1CCC(N2CC(=O)N(Cc3ccc4c(c3)OCO4)C(c3ccc(F)cc3)C2=O)CC1 (centres undefined) | -1.56% (inactive)
O=C(Nc1ccccc1)Nc1nnc(COc2ccccc2F)s1 | 28.4% (active)
CCc1ccc2nc(N(CCCN(C)C)C(=O)c3ccc4c(c3)OCCO4)sc2c1 | -10.5% (inactive)
C[N+](C)(CCCCCC[N+](C)(C)CCCN1C(=O)c2cccc3cccc(c23)C1=O)CCCN1C(=O)c2cccc3cccc(c23)C1=O | 85% (active)
CCCCNC(=S)N/N=C1\CCCCc2ccccc21 | -5.41% (inactive)
NC(N)=Nc1nc2ccc(Br)cc2c(=O)[nH]1 | 42.4% (active)
O=C(CCc1nnc(CCCCc2ccccc2)o1)NC(c1cccnc1)C(F)(F)F (centres undefined) | -5.13% (inactive)
O=C(Nc1ccc(S(=O)(=O)N2CCOCC2)cc1)C1CCN(S(=O)(=O)c2ccc(Cl)cc2)CC1 | -7.05% (inactive)
COc1ccc(C(=O)N(C)Cc2ccc(OC)c(OC)c2OC)cc1S(=O)(=O)N1CCOCC1 | -8.82% (inactive)
Cc1nc(/N=C(\N)NC(=O)NC2CCCCC2)nc2ccccc12 | 3.68% (inactive)
CC(=O)c1cccc(NC(=O)[C@@H](NC(N)=O)C(C)C)c1 | 2.28% (inactive)
Cc1ccccc1CC1(CO)CCCN(Cc2ccc3c(c2)OCCO3)C1 (centres undefined) | -8.09% (inactive)
